According to PubChem BioAssay AID1476 (National Center for Advancing Translational Sciences (NCATS), 2009):
Hit rate of the full screen: of about 200,000 compounds, about 4,500 (2.2%) were called active. Another 12% or so got no clear call; they are omitted. Shown is part of a subset that was picked to be rich in actives. A number with no mark means an inactive call. The call rests on the fitted dose curve; in most records, active means well fitted inhibition curve with a large enough effect; inconclusive means small, poorly fitted or top-dose-only effect, or effect the other way; inactive means flat fitted curve, though single readings scatter.

Each compound was assayed against Cruzipain (Trypanosoma cruzi) (UniProt P25779) (assay: qHTS Assay for Promiscuous and Specific Inhibitors of Cruzain (without detergent)). Conditions: purified cruzain, Z-FR-AMC fluorescence, no detergent.
Cruzipain (Trypanosoma cruzi), sequence (P25779 123-467 limits assumed): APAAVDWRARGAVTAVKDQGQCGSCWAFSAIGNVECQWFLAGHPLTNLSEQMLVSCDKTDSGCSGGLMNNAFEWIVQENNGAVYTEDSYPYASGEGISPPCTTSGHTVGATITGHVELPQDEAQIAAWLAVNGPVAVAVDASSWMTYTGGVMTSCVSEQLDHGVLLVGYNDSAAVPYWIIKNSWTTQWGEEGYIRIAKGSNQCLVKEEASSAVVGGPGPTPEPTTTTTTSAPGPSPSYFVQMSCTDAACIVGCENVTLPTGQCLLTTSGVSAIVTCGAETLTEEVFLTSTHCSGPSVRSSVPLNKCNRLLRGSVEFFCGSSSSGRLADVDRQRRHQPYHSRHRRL
Description: Cruzain is a cysteine protease from the tropical parasite Trypanosoma cruzi. Dual qHTS experiment was performed against the NCGC compound collection in order to 1) identify novel inhibitors of the enzyme and 2) profile the compound collection for promiscuous inhibitors operating via colloidal aggregation (by performing detergent-free and detergent-containing comparison screens). Cruzain was assayed by the use of fluorogenic coumarin-based substrate Z-FR-AMC: proteolytic cleavage releases AMC, whose fluorescence is measured at 360 nm excitation and 450 nm emission. Purified cruzain was supplied by the labs of Prof. James McKerrow and Brian Shoichet, UC San Francisco.
This assay had 0.00005% Triton X-100 concentration. See also releated assay "qHTS Assay for Promiscuous and Specific Inhibitors of Cruzain (with detergent)" with 0.01% Triton X-100.
See following references for additional details:
Assay Provider: Shoichet, Brian; University of California, San Fancisco
Screening Center PI: Austin, C.P.
Screening Center: NIH Chemical Genomics Center [NCGC]
Buffer: 100 mM Sodium Acetate, pH 5.5, 5 mM DTT, Triton X-100 concentration: 0.01%.
Buffer in columns 3 and 4 as negative control (no enzyme).
Substrate solution: 2 uM final concentration of Z-FR-AMC (catalog number I-1160, Bachem) dispensed throughout the plate.
Enzyme: 1.5 nM Cruzain final concentration in columns 1, 2, 5-48. Column 1 is neutral (100% activity). Column 2 contained titration of covalent inhibitor K11777, starting concentration 1 mM, then 1:2 dilution in duplicate).
Three uL of enzyme or buffer were dispensed to 1536-well Greiner black solid bottom plates. Compounds and controls (23 nL) were transferred via Kalypsys PinTool. The plates were incubated for 15 min at room temperature, and then 1 uL of substrate solution was added to start the reaction. The plates were immediately transferred to and read 4 times every 30 seconds for 2 min on ViewLux High-throughput CCD imager (Perkin-Elmer) using 360 nm excitation and 450 nm emission fluorescence protocol. The fluorescence intensity difference between the third and the first time points (time lapse of 60 seconds) was used to compute reaction progress.
Further: nearly all actives have a fitted effect of over 40% in size.
Potency means the concentration at half of the fitted maximal effect.

Compound	max response, negative = inhibition	Potency
Cc1cc(=O)[nH]c(SCC(=O)N2c3ccccc3CC2C)n1 (stereo not drawn)	-2.54%	
COc1ccc(OC)c(-n2nnc3c(sc4nc(C)c(Br)c(C)c43)c2=O)c1	15.9%	
CCOc1ccc(NC(=O)C(=O)NCCc2csc3nc(-c4ccccc4F)nn23)cc1	-1.02%	
O=C(CCc1nc2ccccc2c(=O)[nH]1)OCC(=O)c1cccc(Cl)c1	-3.88%	
COc1ccc(CNC(=O)c2cc3c(s2)-c2ccccc2OC3)cc1	16.2%	
Cc1ccc2c(=O)cc(C(=O)Nc3sc4c(c3C(=O)NCc3cccnc3)CCCC4)oc2c1	-7.89%	
COc1cccc(NC(=O)N2CCN(C(=O)c3nsc4ccccc34)CC2)c1	16.2%	
O=C(Nc1ccc2c(c1)CCC2)c1cccc(S(=O)(=O)N2CCN(c3ccc(F)cc3)CC2)c1		20 µM (active)
O=C(NCCOc1ccccc1)c1ccccc1	-3.94%	
COc1ccc(NC(=O)c2ccc(OC)cc2)cc1	-1.58%	
Cc1[nH]nc(-c2ccc(OCc3cnn(-c4ccccc4)c3)cc2O)c1Oc1ccc(Cl)cc1		10 µM (active)
Cc1ccc(NC(=O)CN2C(=O)C(c3ccc(F)cc3)=NC23CCCCCC3)c(C)c1	4.08%	
O=C(c1cc2sccc2n1Cc1ccc(F)cc1)N1CCc2ccccc21		25.1 µM (active)
COc1ccc(-c2nnc(SCc3cccnc3)o2)cc1	15.4%	
CCC(C)(C)n1nnnc1C(c1ccccc1OC)N1CCSCC1 (stereo not drawn)	1.47%	
NC(=O)CSc1nc2c(oc3ccccc32)c(=O)n1Cc1ccccc1	1.12%	
Cc1ccccc1OCc1nnc(SCC(=O)N2c3ccccc3Sc3ccc(Cl)cc32)o1		12.6 µM (active)
O=C(COC(=O)c1c2c(nc3ccccc13)/C(=C\c1cccs1)CCC2)Nc1ccccc1Cl		31.6 µM (active)
O=C(NC(c1ccccc1)c1ccccc1)N1CCN(CCO)CC1	-2.87%	
COc1ccccc1CSc1nc2ccccc2[nH]1	4.13%	
COC(=O)c1ccccc1NC(=O)c1cnn(-c2ccc(F)cc2)c1-n1cccc1	3.91%	
Cc1ccc(OCC(=O)Nc2ccc(OCc3cc(=O)n4c(C)csc4n3)cc2)cc1C	-9.52%	
Cc1ccc(S(=O)(=O)N2CCC(C(=O)Nc3cc(C)ccc3C)CC2)cc1	10.8%	
